The structures appear in SMILES notation. The panel holds about 83,000 compounds, 20% with a hit somewhere; the sample as a whole holds those more often.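 Cell lines were cultured in 96-well plates, exposed to a single compound concentration, and assessed for percent growth 48 hours later.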 A number with no mark means an inactive call. Calls of active or inactive are those of the source. How the source made its calls: active means growth percent below 10; inactive means the rest.

The assay concerns HL-60(TB) leukemia. Briefly: NCI-60 one-dose screen, 48 h (100 = growth as untreated, 0 = no growth, -100 = all killed). To be noted: 10 µM unless noted.
On to `C/C(=N/NC(N)=S)C(=O)O`, for which the growth was 85.3%.

Take `COc1cc2c(cc1OCCCN1CCN(CCCn3c4ccccc4c4ccccc43)CC1)N=C[C@@H]1CCCN1C2=O`: the growth was -44.8% (active).

As for `CCNc1nc(C(F)(F)F)nc2c1sc(=S)n2-c1ccccc1`, the growth was 98.9%.

In the case of `COc1ccc(C(=O)c2cc(C)c(OC)c(C)c2)cc1OC(=O)CCl`, the growth was -43.6% (active).

Take `Clc1cccc(Nc2ncnc3ccc(-c4cnc5[nH]ccc5c4)cc23)c1`: the growth was 105%.

In the case of `NNc1cccc([N+](=O)[O-])c1`, the growth was 6.4% (active).

Consider `CCN(CC)CCCC(C)Nc1c2ccc(Cl)cc2nc2cc(OC)c(OC)cc12` (centres undefined), for which the growth was 6.67% (active).

In the case of `COc1cc(/C=C/c2cc(/C=C/c3ccc(O)c(OC)c3)n(C(=O)c3ccc(Cl)cc3)n2)ccc1O`, the growth is -12.4% (active).

Take `Cc1ccc2c(c1)nc(C)n2-c1ncnc2c1CC(C)c1cc(O)ccc1N2C` (centres undefined): the growth is -5.44% (active).

As to `COc1ccc(CC(C)=C(c2ccc(OCCN(C)C)cc2)c2ccc(OCCN(C)C)cc2)cc1`, the growth is 41.3%.

Turning to `COc1ccc2nc3cc(Cl)ccc3c(N3CCN(c4ccnc(Nc5ccc(F)cc5)n4)CC3)c2c1`, the growth was 52.5%.

On to `Cc1ccc(C2CC(c3cccc(Nc4ccncc4)c3)=Nc3c(N)nc(N)nc3N2)cc1` (centres undefined), for which the growth is 33.7%.

As for `COC12C=C/C(=C(/C(=O)OCc3ccncn3)C(=O)CCCCCCCCC3(OC)C=C/C(=C(/C(=O)OCc4ccncn4)C(=O)CCCCCCCC1)O3)O2`, the growth is -17.1% (active).

As for `O=C1Nc2cc(-c3cccc(O)c3)ccc2/C1=C/c1ccc[nH]1`, the growth was 6.76% (active).

For the origin of these results see PubChem BioAssay (NCI).
